# The campaign covered roughly 6,200 compounds. About 2,900 (47%) were called active. No stated cut-off is given here; in the data, active means inhibition above about 50%; inactive means the rest. So high a share suggests a set chosen from earlier hits. This is one part of the list.
# Experiment: Mycobacterium tuberculosis growth inhibition, primary screen (AID 1259343)
# Conditions: inhibition: at 10 µM, stronger effect = higher value; outcome: 10 uM
row,SMILES,inhibition
1,O=C(NCC1CCCC1)n1ccnc1,79.2% (active)
2,CN(C)CCNc1cc(-c2ccccc2)nc2c(-c3ccccc3)cnn12,70.7% (active)
3,Clc1ccc(Cn2nnc3c(SCc4cccnc4)ncnc32)cc1,43.6% (inactive)
4,CC1CC(=O)NN1CC(=O)N1c2ccccc2OCC1c1ccccc1 (stereo not drawn),26.4% (inactive)
5,Cn1c(=O)cc2c3c(cccc31)C(=O)c1ccccc1-2,11.1% (inactive)
6,Cc1ccc(Cn2nnc3c(SCC(=O)OCc4ccccc4)ncnc32)cc1,84.7% (active)
7,CCc1c(C)nc(-n2nc(C)cc2NC(=O)c2ccc(OC)cc2)[nH]c1=O,99.8% (active)
8,CCCc1cc(=O)[nH]c(-n2nc(C)cc2NC(=O)c2ccccc2[N+](=O)[O-])n1,101% (active)
9,CCOc1cc(C2=NN(c3ccc(C)cc3)C(=O)CC2)ccc1O,6.87% (inactive)
10,Cc1cc(=O)[nH]c(-n2nc(C3CC3)cc2NC(=O)c2ccc(F)c(F)c2)n1,99.9% (active)
11,CN=c1scc(-c2ccccc2F)n1N=Cc1ccc(SC)cc1,-1.82% (inactive)
12,O=C1CCC(C(=O)N(Cc2ccc(F)cc2)c2nc(-c3ccccc3)cs2)=NN1,64.5% (active)
13,Clc1ccc(-c2noc(CSc3ccc(Br)cc3)n2)cc1,66.5% (active)
14,Cc1nc(SCC(=O)C23CC4CC(CC(C4)C2)C3)nc(C)c1C,45% (inactive)
15,CCN(C(=O)c1cc(C)c(-c2ccc(F)cc2)s1)C1CCC1,24.1% (inactive)
16,O=c1ccc(-c2ccc(F)cc2)nn1Cc1ccc(Br)cc1,46.8% (inactive)
17,COc1ccc(NC(=O)N(Cc2ccco2)C(C)c2nc3ccccc3c(=O)n2-c2ccccc2)cc1 (stereo not drawn),-7.33% (inactive)
18,C=CCSc1nc2sc(C(=O)O)c(C)c2c(=O)[nH]1,26.3% (inactive)
19,CN(Cc1ccc2nonc2c1)c1nccc(CCC(F)(F)F)n1,31.6% (inactive)
20,Cn1c2ccccc2n2c3ncccc3c(=O)c(C#N)c12,41.8% (inactive)
21,Fc1c(F)c(F)c(Cn2nnc(-c3ccccc3)n2)c(F)c1F,26.7% (inactive)
22,O=C(c1scc2c1CCCC2)N1CCCC1,16.9% (inactive)
23,CCCCc1ccc(-c2csc(NC(=O)C3(C)CCOCC3)n2)cc1,43.9% (inactive)
24,C=CCSc1nnc(NC(=O)c2cc(Br)ccc2Cl)s1,9.41% (inactive)
25,c1ccc2oc(-c3nnn(CC4CCCCO4)n3)cc2c1 (stereo not drawn),91% (active)
26,Fc1ccc(COc2ccc(-c3nnco3)cc2)c(Cl)c1,55.8% (active)

row,SMILES,inhibition
1,Cc1cnc(NC(=O)c2cccc(OC(F)F)c2)s1,-11.7% (inactive)
2,Cc1sc2nc(-c3cccs3)nc(N3CCNC(C(N)=O)C3)c2c1C (stereo not drawn),26% (inactive)
3,O=c1ccc(-c2ccco2)nn1Cc1cccc2ccccc12,37% (inactive)
4,CC1CCN(S(=O)(=O)NCc2cc(-c3ccccc3)on2)CC1,20.4% (inactive)
5,CCc1cc(=O)[nH]c(-n2nc(C)cc2NC(=O)Cc2cccs2)n1,101% (active)
6,Fc1ccccc1CN1CCCC2(CCN(C3CCN(CCc4ccccc4)CC3)C2)C1 (stereo not drawn),13.5% (inactive)
7,Cc1ccc(-c2cc(CNCc3ccco3)no2)c(C)c1,27.2% (inactive)
8,CC(NCC1(c2ccccc2)CCCC1)c1nnc(-c2ccccc2)o1 (stereo not drawn),-0.11% (inactive)
9,Cc1[nH]n(-c2nc3ccccc3s2)c(=O)c1C=NC(C)c1ccccc1 (stereo not drawn),86.9% (active)
10,Cc1cccc2sc(N(Cc3ccccc3)C(=O)c3ccno3)nc12,35.8% (inactive)
11,CSc1nnc(COc2ccccc2Cl)n1C1CC1,1.97% (inactive)
12,Cc1ccccc1Cc1nnc(CN(CC(C)O)c2ccccc2)o1 (stereo not drawn),80.1% (active)
13,CN1/C(=C/C(=O)Nc2ccc(Cl)cc2)C(C)(C)c2ccccc21,1.72% (inactive)
14,Clc1cccc(Cl)c1CSc1nnc(-c2ccc3c(c2)OCO3)o1,63.3% (active)
15,O=[N+]([O-])c1cc(S(=O)(=O)C(F)(F)F)ccc1N1CCN(c2ccccc2F)CC1,24.3% (inactive)
16,COCCC(=O)N1CCC(C(=O)Nc2cccc(-c3cccc(Cl)c3)c2)CC1,8.7% (inactive)
17,O=C(NC1CCS(=O)(=O)C1)c1ccc(-c2ccc(F)cc2)s1 (stereo not drawn),79% (active)
18,CCCn1nnnc1NCc1cccn1C,1.45% (inactive)
19,Fc1ccccc1OCc1n[nH]c(=S)o1,47.7% (inactive)
20,FC(F)Sc1ccc(NC(=S)NN2CCCCC2)cc1,28.6% (inactive)
21,O=S(=O)(CCSc1ccccn1)c1nc2ccccc2s1,101% (active)
22,Cc1ccc(-c2noc(-c3ccc(Br)o3)n2)cc1,55.7% (active)
23,COc1ccc(C)cc1NC(=O)N1CCN(CCCOC(c2ccc(Cl)cc2)c2ccc(Cl)cc2)CC1,-0.67% (inactive)
24,O=C1C=C2C(=CCOC2O)O1 (stereo not drawn),98.2% (active)
25,CSc1ccc(NC(=O)CC2(C(=O)O)CCCC2)cc1,85.9% (active)
26,O=C(NCCO)c1ccc(OCc2ccc(Cl)s2)cc1,-5.18% (inactive)

row,SMILES,inhibition
1,CC(NC(=O)C1Cc2cc(Cl)ccc2O1)c1ccc(F)c(F)c1 (stereo not drawn),59.3% (active)
2,Cc1nccn1CC(O)Cn1c2ccc(Cl)cc2c2cc(Cl)ccc21 (stereo not drawn),66.4% (active)
3,CN(C)Cc1nc(Cl)c2c3c(sc2n1)CCCCC3,69.8% (active)
4,CC(=O)C1=C(O)CC(c2ccccc2)SC1=Nc1ccccc1 (stereo not drawn),57.6% (active)
5,O=C(Cc1cc(-c2cc3ccccc3o2)on1)NCc1ccco1,91.1% (active)
6,O=C(NN=CC(Br)=Cc1ccccc1)c1cnccn1,-13.9% (inactive)
7,FC(F)(F)c1nc(Nc2ccc3c(c2)OCCCO3)c2ccccc2n1,100% (active)
8,N#CC(C#N)=NNc1ccc2c(c1)OCO2,45.5% (inactive)
9,CCN1CCc2c(sc(NC(=O)c3cccs3)c2-c2nc3ccccc3s2)C1,52% (active)
10,Cc1[nH]n(-c2ccccc2)c(=O)c1N=Nc1c(C)n(C)n(-c2ccccc2)c1=O,94.3% (active)
11,COc1coc(CN2CCCC(CCc3ccccc3C)C2)cc1=O (stereo not drawn),33.7% (inactive)
12,CCOC(=O)CNC(=O)CSc1ncnc2c1nnn2Cc1ccc(F)cc1,-15.9% (inactive)
13,CCOc1ccc(-c2ccc(=O)n(Cc3cc(C)ccc3C)n2)cc1,-12.8% (inactive)
14,CCN1CCN(c2c(CN(C(=O)Nc3ccc(SC)cc3)C(C)C)c(C)nn2-c2cccc(F)c2)CC1,74.4% (active)
15,Cc1ccn2c(=O)nc(SCc3cccc(Cl)c3)nc2c1,86.3% (active)
16,N#Cc1c(SCc2ccccc2)n[nH]c1-c1cccs1,37.8% (inactive)
17,CN=c1scc(C)n1N=C(C)c1cccc(F)c1,15.2% (inactive)
18,COc1ccc2c(c1OC)C(=O)OC2Nc1ccc(I)cc1 (stereo not drawn),72.8% (active)
19,COc1c(C)cc(C(=O)C2CCCN(Cc3cnc(SC)nc3)C2)cc1C (stereo not drawn),47.7% (inactive)
20,COc1cc(C(=O)Nc2cc(Cl)ccc2N2CCSCC2)ccc1C,12.9% (inactive)
21,CCCCNC(=S)NN=Cc1ccc(C)o1,81.2% (active)
22,Cc1nc(-c2ccc(Cl)cc2)nc(N2CCNCC2)c1C,79.2% (active)
23,CCc1ccc(N2C(=O)C3N=NN(Cc4cccc(C)c4)C3C2=O)cc1 (stereo not drawn),67.8% (active)
24,Brc1ccc2cc(Oc3ncccn3)ccc2c1,5.33% (inactive)
25,Cc1ccc2nc(C3CCN(c4nncc(-c5ccc(Cl)cc5)n4)CC3)[nH]c2c1,37.6% (inactive)
26,NC(COCc1ccccc1)c1csc(Nc2ccc(C(F)(F)F)cn2)n1 (stereo not drawn),66.5% (active)

row,SMILES,inhibition
1,CC(=O)NS(=O)(=O)c1ccc(N)cc1,60.2% (active)
2,COC(=O)C1C(c2ccccc2)C2(c3ccccc3)C(C)(C)C12C(=O)OC (stereo not drawn),10.3% (inactive)
3,O=C(NCCNc1ncc(C(F)(F)F)cc1Cl)C1Cc2ccccc2S1 (stereo not drawn),46.4% (inactive)
4,CCN=c1scc(C)n1N=Cc1cc(Br)c(O)c(Br)c1,84.4% (active)
5,Cc1cccc(OCc2ccc(C(N)=O)cc2)c1C,64.1% (active)
6,COc1cccc(C(=O)Nc2cc(C)nn2-c2nc(C)cc(=O)[nH]2)c1OC,101% (active)
7,O=C(Cc1ccccc1O)N1CCc2cc(Br)ccc21,23.1% (inactive)
8,NC(c1ccccc1)c1csc(Nc2ccc(C(F)(F)F)cn2)n1 (stereo not drawn),1.35% (inactive)
9,CC(=O)Nc1ccc(OCc2cccc(C(F)(F)F)c2)cc1,57.6% (active)
10,Cc1cn(Cc2csc(C(C)C)n2)cc1C#N,1.23% (inactive)
11,CCc1ccc(CN(C)C(=O)NCCC2CCCC2)cc1,99.2% (active)
12,NC(=S)Nc1ccc(F)cc1,52.9% (active)
13,Brc1ccc(-n2nc(-c3ccccc3)n[n+]2-c2nnn[n-]2)cc1,49.9% (inactive)
14,O=C(Nc1cccc(N2CCOC2=O)c1)C1CC(c2ccccc2)=NO1 (stereo not drawn),83.1% (active)
15,O=C(COc1ccc2ccccc2c1)N1CCC(Nc2ccccc2)CC1,3.84% (inactive)
16,COc1ccc(CC(N)c2csc(Nc3cc(Oc4ccccc4)ncn3)n2)cc1 (stereo not drawn),56.6% (active)
17,CN(Cc1ccc2nsnc2c1)Cc1nc(Cc2ccccc2Cl)no1,31.6% (inactive)
18,OC(CN1CCOCC1)Cn1c2ccc(Br)cc2c2cc(Br)ccc21 (stereo not drawn),86.8% (active)
19,O=c1cc(-c2ccc(F)cc2)[nH]n1-c1nc2ccccc2[nH]1,75.6% (active)
20,CC(C)(C)c1ccc(S(=O)(=O)/C=C/C#N)cc1,102% (active)
21,CC(C)c1ccc(-c2nnn(CC(=O)c3ccc(O)cc3)n2)cc1,55.7% (active)
22,COc1ccc(NC(=O)N2CCCC(C(=O)c3cccc(OC(C)C)c3)C2)cc1OC (stereo not drawn),19% (inactive)
23,CN(Cc1ccc(C(N)=O)cc1)c1cccc(F)c1C#N,13.8% (inactive)
24,COc1ccc(NC2CC(O)C(CO)O2)cc1 (stereo not drawn),inactive
25,Fc1cccc(F)c1-c1nc(CSc2nccc(C(F)(F)F)n2)cs1,51.8% (active)

# From PubChem BioAssay AID1259343 (VanderVen Lab, College of Veterinary Medicine, Cornell …, 2017)
